Compound activity as filed in PubChem.
Compounds with a hit are over-represented: about 11% of the library has one in this group of screens.
OTUD3 block = inhibitors of human OTUD3 deubiquitinase; purified OTUD3, Ub-rhodamine fluorescence, 2 h; hit rate 0.7% among 47,000; inhibition, % at 25 µM; OTU domain-containing protein 3 (Homo sapiens), Q5T2D3
USP17 inh = inhibitors of human USP17 deubiquitinase. AID 1645855, 2021. purified USP17, Ub-rhodamine cleavage fluorescence, 3 h. hit rate 6.5% among 47,000. inhibition, % at 50 µM
USP30 block = inhibitors of human USP30 deubiquitinase. inhibition, % at 25 µM. hit rate 5.3% among 47,000. Ubiquitin carboxyl-terminal hydrolase 30 (Homo sapiens), Q70CQ3. purified USP30, Ub-rhodamine cleavage fluorescence
Target sequence (Q70CQ3 whole entry, looked up): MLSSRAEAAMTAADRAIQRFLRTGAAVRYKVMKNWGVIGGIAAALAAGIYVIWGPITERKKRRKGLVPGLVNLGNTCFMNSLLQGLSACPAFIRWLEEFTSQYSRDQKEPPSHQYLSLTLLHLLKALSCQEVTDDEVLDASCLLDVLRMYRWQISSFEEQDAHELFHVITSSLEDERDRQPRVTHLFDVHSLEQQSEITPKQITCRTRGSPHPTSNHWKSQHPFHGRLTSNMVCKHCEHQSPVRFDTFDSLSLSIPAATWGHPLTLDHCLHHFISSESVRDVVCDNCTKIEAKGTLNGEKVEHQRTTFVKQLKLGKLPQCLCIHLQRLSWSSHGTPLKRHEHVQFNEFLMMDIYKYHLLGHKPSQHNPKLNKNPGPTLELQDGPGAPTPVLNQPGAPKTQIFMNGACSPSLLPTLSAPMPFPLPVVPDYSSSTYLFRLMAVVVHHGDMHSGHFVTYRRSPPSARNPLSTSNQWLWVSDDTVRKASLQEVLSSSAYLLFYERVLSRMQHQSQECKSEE
USP28 inh = inhibitors of human USP28 deubiquitinase. Ubiquitin carboxyl-terminal hydrolase 28 (Homo sapiens), Q96RU2. purified USP28, Ub-rhodamine cleavage fluorescence, 30 min. inhibition, % at 25 µM. hit rate 3% among 47,000
Active calls of the source: *; . = no result shown. Cut-off read from the data, not from the text of the source: active = inhibition above about 30%; inactive = the rest.

SMILES	OTUD3 block	USP17 inh	USP30 block	USP28 inh
O=C(NCCc1c[nH]c2ccc(F)cc12)C(=O)Nc1cccc2ncccc12	-7.1	44.9*	-7.0	-8.6
CCN(Cc1ccccc1)C(=O)Cn1cnc(S(=O)(=O)N2CCCC2)c1	1.6	13.7	5.9	4.2
O=C(c1cc(-c2ccc(Cl)cc2)n[nH]1)N1CCN(C(=O)c2ccco2)CC1	7.0	70.0*	10.3	2.9
CS(=O)(=O)N1CCN(c2ccccc2NC(=O)COc2ccc(Br)cc2)CC1	-0.5	93.4*	.	.
Cc1cccc(CNC(=O)c2cc3occc3c(Nc3ccc(F)cc3)n2)c1	5.1	7.1	6.4	6.0
COc1cc2c(=O)n(CCC(=O)NCc3ccco3)c(=O)n(CC(=O)Nc3c(C)cccc3C)c2cc1OC	50.4*	60.7*	30.0*	64.8*
NC(=O)c1cccc(NS(=O)(=O)c2ccccc2)c1	-0.3	-8.8	-1.4	-14.6
COc1ccccc1CNC(=O)C1CCN(C(=O)c2cc(-c3cccnc3)n[nH]2)CC1	14.7	7.1	9.4	11.4
O=C(COC(=O)c1sc2ccccc2c1Cl)Nc1ccc(F)cc1	7.6	2.3	24.7	7.7
COc1cc(OC)cc(C(=O)Nc2cccc(CCc3nc4ccccc4[nH]3)c2)c1	0.8	9.3	12.6	8.2
Cc1ccccc1CNC(=O)c1ccc(-c2ccc(N3CCCC3)nn2)cc1	-12.5	47.7*	-3.3	4.2
COc1ccc(N2CCCS2(=O)=O)cc1NC(=O)c1ccc(Br)o1	1.9	12.7	-0.6	0.1
Cc1cccc(NC(=O)NC2CCc3nc(C(F)(F)F)cn3C2)c1 (centres undefined)	3.7	6.8	10.3	0.8
CCOc1c(CC)cnc2c1c(=O)n(CC(=O)NCC1CCCO1)c(=O)n2C (centres undefined)	4.2	12.7	-0.5	2.4
O=C(Cn1c(NCc2ccccc2)nc2ccccc21)NCC(F)(F)F	9.7	45.4*	52.3*	26.9
Cc1ccc(NC(=O)Cn2c(N3CCOCC3)nc3cc(C)n(C)c3c2=O)cc1	-4.8	14.3	49.0*	-10.7
COc1cccc(CSC2=NS(=O)(=O)c3ccccc3N2)c1	8.2	4.5	8.4	7.9
COc1ccc(OC(=O)CN(c2cccc(C(F)(F)F)c2)S(=O)(=O)c2ccccc2)cc1	-4.5	5.3	9.4	-0.1
Cc1cc(C)c(C#N)c(N2CCN(S(=O)(=O)Cc3ccccc3)CC2)n1	7.2	45.3*	22.4	3.1
O=C(Cn1c(=O)c2cccn2c2ccccc21)NCc1ccc(F)cc1	0.1	0.5	-138.0	1.5
COC1C(O)=C2C(=O)O/C(C)=C/C=C/C=C/C=C/CC(c3ccccc3)NC(=O)/C=C/C=C/C=C\C=C\C2(C)C1O (centres undefined)	33.3*	43.2*	-51.2	31.2*
Cc1ccc(NC(=O)C2C3C=CC4(O3)C2C(=O)N(CCc2ccccc2)C4C(=O)NC2CCCCC2)cc1C (centres undefined)	18.2	30.4*	28.3	8.3
Cc1nc2nc(CN(C(=O)C(C)C)c3ccccc3)nn2c(C)c1Cl	-2.4	-3.3	0.5	0.0
COc1ccccc1N1CCN(C(=O)c2noc3c2CCCC3)CC1	15.8	4.6	18.6	4.7
CNC(=O)c1cc2c(=O)n3cccc(C)c3nc2n1Cc1ccccc1	1.1	79.6*	6.8	0.4
SMILES	OTUD3 block	USP17 inh	USP30 block	USP28 inh
Cc1nc(-c2ccc(Cl)cc2)sc1-c1ccc2ccccc2n1	6.1	6.2	0.0	-3.2
CS(=O)(=O)N1CCN(c2ccc(NC(=O)COc3ccccc3)cc2)CC1	-8.1	-8.4	0.1	-8.8
Cc1ccc2[nH]c(=O)c(CN(CC3COCCO3)C(=O)Nc3ccccc3F)cc2c1 (centres undefined)	18.5	13.2	37.5*	7.4
CCc1nc(SCC(=O)Nc2cc(Cl)ccc2C)c2oc3ccccc3c2n1	22.4	54.2*	68.2*	13.7
COc1ccc(NC(=O)NC(COC(=O)Nc2ccc(OC)cc2)c2ccccc2)cc1 (centres undefined)	29.5	59.9*	94.7*	32.9*
CC1CCN(C(=O)c2nnc(-c3ccc(S(=O)(=O)N4CCC(C)CC4)cc3)o2)CC1	-0.1	20.3	-15.3	-9.1
O=C(NCc1ccccc1Cl)C1CCN(c2ccc(-c3ccccc3)nn2)CC1	10.3	0.6	41.1*	5.8
Cc1ccccc1-c1nc(-c2cccc(C(=O)N3CCCC3)c2)no1	5.0	13.9	35.7*	6.8
Cn1c(NC(=O)c2ccc(Cl)cc2)c(-c2ccccc2)c(=O)c2ccccc21	-2.4	4.0	0.1	-10.2
O=S(=O)(c1ccccc1)c1cnc2ccc(F)cc2c1Nc1ccc(F)cc1	-0.1	-0.5	9.3	-5.3
Cc1nn(-c2cccc(F)c2)c2c1C(C(=O)c1ccc(Cl)s1)CC(=O)N2 (centres undefined)	-10.2	23.1	50.2*	-0.1
COc1ccc(C(=O)N2CCN(Cc3noc4ccccc34)CC2)cc1	-9.4	-0.6	-2.6	-4.7
CC(C)C(=O)N1CCN(C(=O)Nc2ccccc2)CC2(CNC(=O)C2)C1 (centres undefined)	-8.0	-2.4	1.3	-14.5
CC(C)C(NC(=O)c1ccccc1)C(=O)OCC(=O)NC(c1ccccc1)c1ccccc1 (centres undefined)	17.9	8.5	17.5	11.6
CCN1CCc2c(cccc2-n2nnc(C(=O)NCC(C)C)c2C)C1	-21.1	-46.0	-65.1	-26.2
O=C(Nc1ccc(S(=O)(=O)Nc2cc(Cl)cc(Cl)c2)cc1)c1c(F)cccc1Cl	9.2	43.5*	25.0	15.6
COc1ccc(CCNC(=O)CN2C(=O)c3ccccc3C2c2c[nH]c3ccccc23)cc1OC (centres undefined)	3.7	9.3	-6.3	-3.0
N#Cc1ccccc1Cn1c(=O)n(Cc2ccc(C(=O)NC3CCCC3)cc2)c(=O)c2ccccc21	17.4	16.1	33.3*	17.4
O=S(=O)(c1ccccc1)N1CCN(c2cc(-c3cccnc3)[nH]n2)CC1	6.4	28.1	22.1	13.7
NC(=S)N=Nc1c(O)[nH]c2ccc(Br)cc12	6.6	21.8	33.8*	14.0
O=c1c(OC2O[C@H](CO)[C@H](O)[C@H](O)[C@H]2O)c(-c2ccc(O)cc2)oc2cc(O)cc(O)c12 (some centres undefined)	34.1*	21.3	-18.3	-16.7
NS(=O)(=O)c1ccc(NS(=O)(=O)c2ccc(/C=C/C(=O)OCC(=O)Nc3ccc(F)c([N+](=O)[O-])c3)cc2)cc1	-29.5	-2.2	17.0	9.4
O=c1sc2ccccc2c(=O)n1Cc1ccccc1Cl	18.2	18.0	18.5	19.0
Cc1c(C(=O)Nc2nnc(C3CC3)s2)cccc1[N+](=O)[O-]	4.1	-6.9	16.9	0.4
CCOC(=O)c1sc2ccccc2c1S(=O)(=O)Nc1cccc(Cl)c1	-2.0	-26.8	-17.5	2.8
